For part of these data: Results with a measured potency or affinity are listed apart. Active and inactive are the calls of the source.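 Rule for the calls, unless noted: active = primary screen inhibitor hit that blocks the TRPC4 channel at some tested dose, yielding a dose curve; inactive = the rest.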
Columns and labels:
[1] = system: TRPC4 beta (transient receptor potential cation channel C4), mouse; assay: activators of mouse TRPC4 channel, confirmation, cell-based, Fluo4 calcium, HEK293 TRPC4beta/mu-opioid, duplicates, 10 µM (AID 2426;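 active = fluorescence ratio normalized to control raised more than 50% in primary screen plus both repeat runs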;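 for activation: percent rise of integrated ratio over buffer wells lacking compound which define 0%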); details: Fluo4 calcium fluorescence, at 10 µM; hits give high values
[2] = system: transient receptor potential cation channel C4 beta (TRPC4), mouse; assay: activators of mouse TRPC4 channel, confirmation, cell-based, second round, Fluo4, HEK293 TRPC4beta/mu-opioid, 1 µM (AID 2461;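 active = primary screen active and over 50% activation in each of two duplicate runs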;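 for activation: 0% = wells without test compound as baseline of integrated fluorescence ratio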); details: Fluo4 calcium fluorescence, at 1 µM; hits give high values
[3] = system: TRPC4 (transient receptor potential cation channel C4 beta), mouse; assay: positive allosteric modulators of mouse TRPC4, confirmation, cell-based, second round, Fluo-4, HEK293 TRPC4beta/mu-opioid, 1 µM (AID 2554;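 active = primary screen hit whose fluorescence ratio, in both repeats, exceeds the weak agonist control mean by 3 SD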); details: DAMGO EC20, Fluo-4 calcium flux, at 1 µM; hits give high values
[4] = system: TRPC4 beta (transient receptor potential cation channel C4), mouse; assay: positive allosteric modulators of mouse TRPC4, confirmation, cell-based, Fluo-4, HEK293 TRPC4beta/mu-opioid (AID 2555;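 active = primary screen hit whose calcium fluorescence ratio, in both repeats, exceeds the weak agonist control mean by 3 SD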); details: DAMGO EC20, Fluo-4 calcium flux, at 10 µM; hits give high values
[5] = target: Short transient receptor potential channel 4 (Mus musculus) (UniProt Q9QUQ5); assay: inhibitors of mouse TRPC4 channel, confirmation, cell-based, Fluo4, HEK293 TRPC4beta/mu-opioid (AID 2636;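 active = calcium signal cut by more than 3 SD below the full-agonist control yet still positive, in both repeats and the earlier primary screen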); details: DAMGO, Fluo4 calcium flux, at 10 µM; hits give high values
[6] = target: Short transient receptor potential channel 4 (Mus musculus) (UniProt Q9QUQ5); assay: inhibitors of mouse TRPC4 channel, confirmation, cell-based, second round, Fluo4, HEK293 TRPC4beta/mu-opioid, 1 µM (AID 2637;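 active = calcium signal ratio cut to more than 3 SD under the fully stimulated control mean yet still positive, in both repeats and the primary screen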); details: Fluo4 calcium flux, DAMGO, at 1 µM; hits give high values
[7] = target: Short transient receptor potential channel 4 (Mus musculus) (UniProt Q9QUQ5); assay: TRPC4 positive allosteric modulators, dose response, cell-based, HEK293 TRPC4/mu-opioid, Fluo-4 calcium, EC20 DAMGO (AID 434941;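 active = earlier screen potentiator hit that boosts the TRPC4 ion channel at some dose, with a dose response; inactive = no potentiation, no dose response, or not a prior hit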;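 note: calcium entry triggered by an EC20 dose of DAMGO at the co-expressed mu-opioid receptor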)
[8] = target: Short transient receptor potential channel 4 (Mus musculus) (UniProt Q9QUQ5); assay: mouse TRPC4 channel inhibitors, dose response, cell-based, HEK293 TRPC4/mu-opioid, Fluo-4 calcium (AID 434942)
[9] = target: Short transient receptor potential channel 6 (Mus musculus) (UniProt Q61143); assay: inhibition of mouse TRPC6 channel, confirmation, selectivity assay for TRPC4 inhibitor project, cell-based, HEK293, membrane potential dye, duplicate (AID 434948;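 active = active in primary screen and both duplicates, each dropping signal beyond three positive-control SD with fluorescence still positive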); details: HEK293 TRPC6, membrane potential dye fluorescence, at 10 µM, stimulated with maximal-effect acetylcholine; hits give high values
[10] = target: Short transient receptor potential channel 6 (Mus musculus) (UniProt Q61143); assay: activation of mouse TRPC6 channel, confirmation, selectivity assay for TRPC4 activator project, cell-based, HEK293, membrane potential dye, duplicate (AID 434950;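 active = membrane potential signal rise above negative control mean plus 3 SD in both duplicates, also active in the earlier TRPC4 screen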;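 for activation: 0% = buffer only wells and 100% = acetylcholine maximal-effect wells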); details: HEK293 TRPC6, membrane potential fluorescence, at 10 µM; hits give high values
[11] = target: Short transient receptor potential channel 6 (Mus musculus) (UniProt Q61143); assay: TRPC6 potentiation by TRPC4 potentiator hits, confirmation, selectivity assay for TRPC4 potentiator project, HEK293 cells, membrane potential dye, duplicate (AID 434952;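 active = compound raising the membrane signal above positive-control mean plus 3 SD in both repeats, and a primary screen hit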); details: HEK293 TRPC6, membrane potential dye fluorescence, at 10 µM, maximal acetylcholine added after compound; hits give high values
[12] = target: Short transient receptor potential channel 4 (Mus musculus) (UniProt Q9QUQ5); assay: calcium flux activators in TRPC4/5HT1a cells, counter-screen for TRPC4 activator project, cell-based, second counter screen, HEK293 TRPC4/5HT1a, Fluo-4 (AID 434977;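 active = calcium signal rise above buffer-control mean plus 5 SD in both duplicates, and also a hit in the primary screen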;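 for activation: plate controls were assay buffer for no effect and maximal serotonin response for full effect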); details: Fluo-4 calcium flux, at 10 µM; hits give high values
[13] = calcium flux inhibitors in TRPC4/5HT1a cells, confirmation, counter-screen for TRPC4 inhibitor project, cell-based, second counter screen, HEK293 TRPC4/5HT1a, Fluo-4 (AID 434978;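 active = primary screen active whose calcium signal fell more than 3 SD beyond the full-serotonin control mean in both duplicate plates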;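 note: serotonin given first at submaximal then at maximal dose after compound preincubation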); details: Fluo-4 calcium flux, at 10 µM, serotonin added to trigger calcium flux; hits give high values
[14] = system: TRPC4 (mouse), co-expressed with 5HT1a in HEK293; assay: calcium flux potentiators in TRPC4/5HT1a cells, confirmation, counter-screen for TRPC4 potentiator project, cell-based, second counter screen, HEK293 TRPC4/5HT1a, Fluo-4 (AID 434979;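 active = signal rise over 3 SD above mean of control wells given weak agonist, in both repeats and first screen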); details: Fluo-4 calcium flux, at 10 µM, serotonin added at its EC20 dose; hits give high values
[15] = calcium flux activation in mu-opioid HEK293 cells, confirmation, counter-screen for TRPC4 activator project, cell-based, HEK293 mu-opioid receptor line (AID 449723;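 active = hit in primary screen, with calcium signal over 5 SD above buffer well mean in both duplicates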;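 note: counter screen cells carry the mu-opioid receptor alone and lack TRPC4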); details: Fluo-4 calcium fluorescence, at 10 µM; hits give high values
[16] = calcium flux enhancement in mu-opioid HEK293 cells, confirmation, counter-screen for TRPC4 allosteric potentiator project, cell-based, HEK293 mu-opioid receptor line (AID 449724;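 active = calcium signal rise more than 3 SD above the low-dose agonist control mean, in both duplicate plates and the primary screen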); details: Fluo-4 calcium flux, at 10 µM, compound added before EC20 DAMGO stimulus; hits give high values

Chain of Short transient receptor potential channel 4 (Mus musculus) (Q9QUQ5 whole entry, looked up): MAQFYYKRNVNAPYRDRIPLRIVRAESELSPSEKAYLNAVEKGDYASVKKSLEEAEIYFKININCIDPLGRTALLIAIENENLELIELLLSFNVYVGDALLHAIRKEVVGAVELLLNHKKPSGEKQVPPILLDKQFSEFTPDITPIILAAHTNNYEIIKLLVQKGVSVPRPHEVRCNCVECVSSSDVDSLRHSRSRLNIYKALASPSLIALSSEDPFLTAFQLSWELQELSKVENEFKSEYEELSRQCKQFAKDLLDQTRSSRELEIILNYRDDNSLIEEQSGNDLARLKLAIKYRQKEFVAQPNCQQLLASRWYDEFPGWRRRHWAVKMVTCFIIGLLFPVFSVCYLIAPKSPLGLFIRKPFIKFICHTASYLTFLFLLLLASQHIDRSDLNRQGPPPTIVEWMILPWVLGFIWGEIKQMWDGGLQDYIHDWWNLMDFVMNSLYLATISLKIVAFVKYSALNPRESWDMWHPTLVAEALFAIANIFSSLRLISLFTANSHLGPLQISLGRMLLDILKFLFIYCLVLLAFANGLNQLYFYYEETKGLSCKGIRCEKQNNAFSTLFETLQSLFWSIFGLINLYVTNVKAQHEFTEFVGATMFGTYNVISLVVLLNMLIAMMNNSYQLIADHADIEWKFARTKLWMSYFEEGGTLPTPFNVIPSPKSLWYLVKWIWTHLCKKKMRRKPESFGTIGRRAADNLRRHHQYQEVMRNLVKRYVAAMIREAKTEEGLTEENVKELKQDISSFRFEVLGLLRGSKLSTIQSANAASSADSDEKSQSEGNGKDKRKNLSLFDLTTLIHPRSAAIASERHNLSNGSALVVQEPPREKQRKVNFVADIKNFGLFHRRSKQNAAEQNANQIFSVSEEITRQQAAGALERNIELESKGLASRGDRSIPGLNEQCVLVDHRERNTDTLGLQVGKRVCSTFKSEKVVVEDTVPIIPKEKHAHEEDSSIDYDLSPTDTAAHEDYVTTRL
Chain of Short transient receptor potential channel 6 (Mus musculus) (Q61143 whole entry, looked up): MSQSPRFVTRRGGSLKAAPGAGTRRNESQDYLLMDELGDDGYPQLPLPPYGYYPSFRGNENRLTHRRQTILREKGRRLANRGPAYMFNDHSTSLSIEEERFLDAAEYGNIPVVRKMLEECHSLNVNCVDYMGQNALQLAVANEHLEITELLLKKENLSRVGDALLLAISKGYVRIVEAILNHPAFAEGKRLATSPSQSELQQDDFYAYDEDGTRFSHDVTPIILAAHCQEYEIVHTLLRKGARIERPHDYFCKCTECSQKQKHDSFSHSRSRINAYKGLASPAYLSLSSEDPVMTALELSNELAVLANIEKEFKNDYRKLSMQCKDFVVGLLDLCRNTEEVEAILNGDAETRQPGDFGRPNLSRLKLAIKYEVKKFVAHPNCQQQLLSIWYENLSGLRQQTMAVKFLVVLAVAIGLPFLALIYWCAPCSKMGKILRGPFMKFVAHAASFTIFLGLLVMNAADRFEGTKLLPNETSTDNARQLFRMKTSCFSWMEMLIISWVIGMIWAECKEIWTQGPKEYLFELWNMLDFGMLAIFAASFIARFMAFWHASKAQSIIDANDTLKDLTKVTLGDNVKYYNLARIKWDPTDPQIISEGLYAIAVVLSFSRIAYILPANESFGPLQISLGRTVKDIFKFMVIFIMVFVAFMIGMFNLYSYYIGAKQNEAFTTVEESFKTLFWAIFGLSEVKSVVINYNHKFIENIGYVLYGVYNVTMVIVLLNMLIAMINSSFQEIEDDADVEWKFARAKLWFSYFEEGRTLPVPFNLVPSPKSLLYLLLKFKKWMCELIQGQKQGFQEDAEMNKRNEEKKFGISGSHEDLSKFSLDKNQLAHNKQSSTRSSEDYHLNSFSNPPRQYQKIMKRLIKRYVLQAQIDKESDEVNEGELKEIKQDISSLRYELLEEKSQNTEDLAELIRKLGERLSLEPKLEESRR

O=C(N/N=C/c1ccco1)C1COc2ccccc2O1 (stereo not given)
active: activation [1] 80% | activation [12] 27.3%
inactive: outcome [2] | outcome [3] | outcome [4] | outcome [5] | outcome [6] | outcome [7] | outcome [8] | outcome [9] | outcome [10] | outcome [11] | outcome [13] | outcome [14] | outcome [15] | outcome [16]

COc1ccccc1N1CCN(C(c2cccs2)C(C)NC(=O)c2ccco2)CC1 (stereo not given)
active: activation [1] 73% | activation [10] 32%
inactive: outcome [2] | outcome [3] | outcome [4] | outcome [5] | outcome [6] | outcome [7] | outcome [8] | outcome [9] | outcome [11] | outcome [12] | outcome [13] | outcome [14] | outcome [15] | outcome [16]

COc1ccccc1/C=C/CN1CCCC(CCC(=O)NCc2ccc(F)c(F)c2)C1 (stereo not given)
active: activation [1] 92% | activation [2] 79% | activation [10] 43.5% | activation [12] 35.2%
inactive: outcome [3] | outcome [4] | outcome [5] | outcome [6] | outcome [7] | outcome [8] | outcome [9] | outcome [11] | outcome [13] | outcome [14] | outcome [15] | outcome [16]

Nc1c(C(=O)c2ccccc2)sc2nsc(SCCN3CCCC3)c12
inactive: outcome [2] | outcome [3] | outcome [4] | outcome [5] | outcome [6] | outcome [7] | outcome [8] | outcome [9] | outcome [11] | outcome [13] | outcome [14] | outcome [16]
active: activation [1] 89% | activation [10] 410% | activation [12] 93% | activation [15] 84.3%

CCN1CCN(c2ccc(S(=O)(=O)N3CCOCC3)cc2NC(=O)c2ccccc2SC)CC1
active: activation [1] 316% | activation [2] 110% | activation [12] 81.4%
inactive: outcome [3] | outcome [4] | outcome [5] | outcome [6] | outcome [7] | outcome [8] | outcome [9] | outcome [10] | outcome [11] | outcome [13] | outcome [14] | outcome [15] | outcome [16]

O=C(NCCc1cnc[nH]1)c1ccc(-c2ccccc2)cc1
inactive: outcome [2] | outcome [3] | outcome [4] | outcome [5] | outcome [6] | outcome [7] | outcome [8] | outcome [9] | outcome [11] | outcome [13] | outcome [14] | outcome [15] | outcome [16]
active: activation [1] 109% | activation [10] 59% | activation [12] 17.5%

O=C(Nc1ccncc1)c1ccc(Cl)c(S(=O)(=O)N2CCc3ccccc32)c1
inactive: outcome [2] | outcome [3] | outcome [4] | outcome [5] | outcome [6] | outcome [7] | outcome [8] | outcome [9] | outcome [10] | outcome [11] | outcome [13] | outcome [14] | outcome [15] | outcome [16]
active: activation [1] 108% | activation [12] 17.7%

COc1ccc(C(CNC(=O)Cc2cccs2)N(C)C)cc1 (stereo not given)
active: activation [1] 102% | activation [2] 103% | activation [10] 36.5%
inactive: outcome [3] | outcome [4] | outcome [5] | outcome [6] | outcome [7] | outcome [8] | outcome [9] | outcome [11] | outcome [12] | outcome [13] | outcome [14] | outcome [15] | outcome [16]

CN1CCN(Cc2nc3c(c(=O)[nH]c(=O)n3C)n2Cc2c(F)cccc2Cl)CC1
active: activation [1] 135% | activation [2] 80% | potentiation [3] 11% | activation [10] 30% | activation [12] 17.9% | potentiation [14] 36.3%
inactive: outcome [4] | outcome [5] | outcome [6] | outcome [7] | outcome [8] | outcome [9] | outcome [11] | outcome [13] | outcome [15] | outcome [16]

CC(C)n1cnc2c(N(C)c3ccccc3)nc(N(CCN(C)C)Cc3ccccc3)nc21
active: activation [10] 31%
inactive: outcome [1] | outcome [2] | outcome [3] | outcome [4] | outcome [5] | outcome [6] | outcome [7] | outcome [8] | outcome [9] | outcome [11] | outcome [12] | outcome [13] | outcome [14] | outcome [15] | outcome [16]

COc1cc2c(cc1OC)C(C)N(C(=O)C(NC(=O)c1ccccc1)C(C)C)CC2 (stereo not given)
active: activation [1] 130% | activation [10] 31%
inactive: outcome [2] | outcome [3] | outcome [4] | outcome [5] | outcome [6] | outcome [7] | outcome [8] | outcome [9] | outcome [11] | outcome [12] | outcome [13] | outcome [14] | outcome [15] | outcome [16]

CN(C)c1ccc(C(CNC(=O)Cc2cccc3ccccc23)N(C)C)cc1 (stereo not given)
inactive: outcome [2] | outcome [3] | outcome [4] | outcome [5] | outcome [6] | outcome [7] | outcome [8] | outcome [9] | outcome [10] | outcome [11] | outcome [12] | outcome [13] | outcome [14] | outcome [15] | outcome [16]
active: activation [1] 102%

Cc1sc(NC(=O)c2ccccc2)c(C(=O)NCCN(C)C)c1C
inactive: outcome [2] | outcome [3] | outcome [4] | outcome [5] | outcome [6] | outcome [7] | outcome [8] | outcome [9] | outcome [10] | outcome [11] | outcome [13] | outcome [14] | outcome [15] | outcome [16]
active: activation [1] 128% | activation [12] 12.1%

COCCn1nnnc1C(c1cc2ccc(OC)cc2[nH]c1=O)N1CCN(C2CCCCC2)CC1 (stereo not given)
active: activation [1] 133% | activation [10] 37.5% | activation [12] 13.6%
inactive: outcome [2] | outcome [3] | outcome [4] | outcome [5] | outcome [6] | outcome [7] | outcome [8] | outcome [9] | outcome [11] | outcome [13] | outcome [14] | outcome [15] | outcome [16]

NC(N)=NN=C1CCCCCCCCCCC1
inactive: outcome [2] | outcome [3] | outcome [4] | outcome [5] | outcome [6] | outcome [7] | outcome [8] | outcome [9] | outcome [11] | outcome [13] | outcome [14] | outcome [16]
active: activation [1] 95% | activation [10] 32.5% | activation [12] 32.2% | activation [15] 24.9%

From PubChem BioAssay
